Measured values published in the supplement of paper PMC11417369.
Over roughly 25,000 sequences, “ln(normalized median fluorescence intensity)” has its median near 9.7; the highest 2% begin near 11. The sample holds the highest values, similar sequences and a random draw of the others, so the mix is not that of the screen.

What follows are sequences tested on PfAP2-HC AP2 domain (GST-tagged) (assay: gcPBM binding intensity (ln(normalized median fluorescence intensity)); higher = stronger DNA binding).
Summary of the method: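 DNA-binding domains from P. falciparum, fused to GST and produced in E. coli, were put on an Agilent 4 × 180k double-stranded probe array for 1 h in 1× PBS holding 1% milk, 0.2 mg/ml BSA, 0.5% salmon testes DNA and 0.03% Triton X-100. Probes were primer-extended, 36 bp long and drawn from intergenic genomic regions, with negative controls included. After Alexa488 anti-GST antibody detection and a 488 nm scan, binding intensity was set as the highest Masliner-normalised natural-log median intensity across replicate spots of either probe orientation.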

Sequence	gcPBM binding intensity (ln)
GGAAAAACCATTCGCACACACACATAATATATAATA [CACACA_site1424]	10.2
AAATAAATACTAGGCACACACACATATATATATATA [CACACA_site2079]	11
AAAATTTAATATAATGCACACATAAAAAAAAATTCA [CACACA_site8640]	9.77
AACACCCAAAAACACACACACATACATACATACATA [CACACA_site4411]	10.3
TTACAAATATTATAAAGTACAAACCAGTAGATTTTG [XGTACX_site2272]	9.63
AAAAAACAGACATACACACACACACCCATATATATA [CACACA_site3392]	10.8
TTTTATCATATTTATTGTACACATAATATACATATC [XGTACX_site1145]	9.99
TACAGACATAGACACACACACACGCATAAAAAAAAA [CACACA_site6820]	11.4
TTCCCATGTAATATTAAACACACACCCATATAACAC [CACACA_site7905]	10.5
CACAGACACGGACACACACACACAAAAAAAAAAAGA [CACACA_site4436]	11.3
AAGGATATAACATACACACACACACGGATATAAATA [CACACA_site7867]	11
AAAAAAGTTGTATTTGCACACATAAAAAAAAGATAT [CACACA_site3839]	9.93
ATTTCGTTCTTTTATGCACACTCAACATATAAATTA [CACACA_site8322]	9.93
GAATAATATGGACATACACACATATACATACAGATA [CACACA_site5200]	10.5
TATAAAGACACGTACACACACTAAGTATATCCAATA [CACACA_site6855]	10.5
GAAAAATTAAAACCTACACACACATTTAAAAAAAAA [CACACA_site9005]	11
TATACAGACAGACACACACACATATATATATATATA [CACACA_site1734]	10.2
TTTATTAAACTTGACACACACACACCCACATATATA [CACACA_site760]	10.2
ATATATATATATATGTGTACATATATATATCATATG [XGTACX_site3126]	9.68
ACCATATAAATAAACACACACACACGGATATAAATA [CACACA_site7157]	10.6
TTTCTTTTTTCTGTTATTATTATAAAACGATATTTA [TGCATGCA_negctrl_site167]	9.58
TCTTACAAAAAACAAACAGAGAAAAATATAAGGAAA [XGTACX_negctrl_site520]	9.61
AAGGAAATATAATATACACACATAAGTGTACTTCTA [CACACA_site6079]	9.81
TAATAGAATATGATGGTGCAGCAGTCTTATTTTTCA	9.61
AATATAAGCAAATACACACACACATATATATATATA [CACACA_site3805]	10.7

Sequence	gcPBM binding intensity (ln)
CAAAATAAAAATAACACACACATTTATTTATATACA [CACACA_site6679]	10.1
ATATATATTTATAATCGTACGTACCTAACAATACAA [XGTACX_site4510]	9.62
AATAAACATAAATAAAAATTATAAAATATATATATG [CACACA_negctrl_site1709]	9.75
TTATGGTATAAAAAAATACACACTTATATATATTCT [CACACA_site488]	9.72
TGTCATGATACATACACACACATACCCATACCCATA [CACACA_site5211]	10.6
TAATTTTTGAAACACACACACATATATATATATATA [CACACA_site94]	10.5
TATATATAGAAACACACACACACACCCAAGCGTAGC [CACACA_site63]	10.6
AACGATTTACATCACTGTACTAATGATATACCTCAT [XGTACX_site7463]	9.85
GATTTATACAAATATGTACACACTAAATATATATTA [CACACA_site455]	9.83
AAAAAAAAAAAACACACACACACATTCAATATAAAA [CACACA_site40]	10.4
AAGAATGTTAATAGTACACACAATTATTATATAAAT [CACACA_site3739]	9.93
AAAAAAAAAAAACACACACACACAAATATATAAAAA [CACACA_site1171]	10.6
TAATAAATAGGACACACACACATATTTATATATCAT [CACACA_site6771]	11
AAAAAAAAAAAATACACACACATAAAAAAAAAAATA [CACACA_site1858]	10.9
TATATTTCAGGGGGGAGTACAAATTTTTTTATATAA [XGTACX_site1600]	10
ATTTCATACAGACACACACACAAACAAACATATATA [CACACA_site979]	11.2
TTAAATAAAAAAATAACACACATATAAATCTATATG [CACACA_site7482]	9.75
AAACAAAAAAAATAAGCACACATATATATATATATA [CACACA_site8173]	9.7
TTATCACATTATTGCACACACATAAAGAAAAAAATA [CACACA_site2841]	9.94
CACAGATAAATTAACACACACACACCCATATATATA [CACACA_site3960]	10.5
AAAAAAAAAAAAAACACACACACACCCATAAATATA [CACACA_site151]	11.2
ATTACATACACGCGCACACACAAAAAAAAAAAAAAA [CACACA_site1334]	9.98
ATTTCTTATTAAATTACACACAAAGTAAATAAATCT [CACACA_site3924]	9.54
TACAATTTATGACACACACACAATAATACCTATATA [CACACA_site6704]	10.3
AATACATACAGACACACACACACATATAAATAAATA [CACACA_site7642]	11.6
